About 4,400 (1.3%) of roughly 330,000 compounds were called active. The entries come from a sample that favours actives as a whole. Unmarked numbers belong to inactive results.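 The calls were made as follows: active = growth inhibition of the mutant yeast at or above 50%; inactive = the rest.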
Test: growth inhibitors of tim23-1 mutant yeast, primary screen, luminescence, uHTS (AID 463212);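 also: temperature-sensitive mutant grown at 25 °C; plate controls were DMSO-treated mutant yeast for no effect and medium wells lacking yeast for full effect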
Conditions: S. cerevisiae tim23-1 growth, BacTiter-Glo luminescence, 24 h; at 20 µM; stronger effect = higher value

Structure (SMILES)	inhibition
C/C(=N/NC(=O)CN1CCN(S(=O)(=O)c2ccc(Br)cc2)CC1)c1ccncc1	4.89%
CC(C)c1ccc(S(=O)(=O)NC2CCCC2)cc1	23.4%
Cc1ccc(S(=O)(=O)NC(=O)N2CCCN(Cc3ccc(F)cc3)CC2)cc1	-9.12%
O=c1c2ccccc2[nH]c(=S)n1CCN1CCC(=C(c2ccc(F)cc2)c2ccc(F)cc2)CC1	75.8% (active)
Cc1nc2ccccc2nc(=O)c1NNc1ccc([N+](=O)[O-])cc1	-14.3%
Cc1ccc2c(N)c(C(=O)c3ccccc3)sc2n1	48.6%
CCOC(=O)Cc1cc(=O)[nH]c(/N=C(\N)Nc2ccc(OC)cc2)n1	-4.74%
COc1ccc(C(=O)NCC(=O)N/N=C/c2ccc([N+](=O)[O-])o2)cc1OC	87.3% (active)
CCCCCCc1ccc(O)cc1O	62.8% (active)
COc1cc(C(=O)NCC(c2ccco2)N2CCCC2)ccc1OCc1ccccc1 (stereo not drawn)	2.02%
COC(=O)c1sccc1NN1C(=O)c2ccccc2C1=O	13.6%
COC(C[C@H](O)CC(=O)[C@@H](C)OCc1ccccc1)OC	8.93%
CC(C)(C)n1nnnc1C(c1ccccc1F)N1CCN(C(=O)c2ccco2)CC1 (stereo not drawn)	19.8%
Clc1cccc(-c2nc(NCC3CCCO3)c3ccccc3n2)c1 (stereo not drawn)	28.9%
O=C(Nc1ccc(NC(=O)c2cccs2)cn1)c1ccco1	17.2%
Cc1ccc(S(=O)(=O)N2CC(O)C[C@H]2C(=O)OCC(=O)Nc2ccc(N3CCOCC3)cc2)cc1C (stereo partly drawn)	4.11%
O=C(CCCNS(=O)(=O)c1cccc2nsnc12)NCCN1CCN(c2ccccc2F)CC1	1.63%
Cc1ccc(C2=C/C(=C\c3cccnc3)C(=O)O2)cc1	33.4%
COc1ccc(C(=O)Nc2cc(C)c(NC(=O)c3ccccc3OC)cn2)cc1	28.7%
COc1ccc(-c2cc(C)nc3nc(N)nn23)cc1	8.84%

Structure (SMILES)	inhibition
O=C(c1cnn2ccccc12)N1CCc2ccccc21	5.86%
NC(=O)C1CCN(C(=O)c2cn(-c3ccccc3)nc2-c2cccnc2)CC1	-6.01%
CCc1ccc(C(=O)NC(=S)Nc2ccccc2N2CCOCC2)cc1	53.9% (active)
C=CCn1c(Cn2nnc3ccccc32)nnc1SCC(=O)N/N=C/c1cc(Br)cc(OC)c1O	7.67%
CCOC(=O)/C=C/C(=O)OCC(=O)NC(c1ccccc1)c1ccccc1	40.9%
C(=N/N1CCN(c2ccccc2)CC1)/c1cccs1	15.3%
Fc1ccc2cnc(-c3ccccc3)cc2c1	31.1%
Cc1ccccc1C(=O)NC(=S)Nc1ccc(N2CCN(C(=O)c3ccccc3)CC2)cc1	-0.446%
COC(=O)c1ccc(-c2c(-c3ccccc3)ncc3cc(OC)c(OC)cc23)cc1	18.9%
COc1ccc(OCCn2ccnc2C)cc1	-7.96%
CCOc1cc2[nH]c(=S)n(CCN3CCCCC3C)c(=O)c2cc1OCC (stereo not drawn)	14.8%
O=S(=O)(c1cccc2nonc12)N1CCN(c2cccc(Cl)c2)CC1	22.8%
Cc1ccc(-n2c(=O)c(C#N)cc3c(=O)n4ccccc4nc32)cc1C	-9.74%
O=C(NC(=S)Nc1cccc2c(O)cccc12)c1cccc(Br)c1	68.6% (active)
CC(C)N(C(=O)[C@H]1C[C@H](CC(=O)NC(C)(C)C)C(=O)N2CCc3c([nH]c4ccc(Cl)cc34)[C@]12C)C(C)C	43.7%
COC(=O)c1ccc2ccccc2c1OC1OC(CO)C(O)C(O)C1NC(C)=O (stereo not drawn)	2.47%
Cc1cccc(Nc2nc(-c3ccccc3)cs2)n1	55.1% (active)
CC(=O)c1c(C)[nH]c(C(=O)CN2C(=O)NC(C)(C)C2=O)c1C	-12.9%
C/C(=N/NC(=O)c1cc(Cl)ccc1O)C12CC3CC(CC(C3)C1)C2	54.5% (active)
O=C(Oc1ccc([N+](=O)[O-])cc1)c1ccc2ccccc2n1	69.8% (active)

Structure (SMILES)	inhibition
CCc1ccccc1NC1c2ccccc2C(=O)N1c1cccnc1 (stereo not drawn)	-9.01%
COc1ccccc1C(C)NC(=O)Cc1ccsc1 (stereo not drawn)	-5.87%
CCc1nc2sc(C(=O)O)c(N)c2c2c1CCCC2	-17.3%
COc1ccc(CC2c3cc(OC)c(OC)cc3CC[N+]2(C)CCC(=O)OCCCCCOC(=O)CC[N+]2(C)CCc3cc(OC)c(OC)cc3C2Cc2ccc(OC)c(OC)c2)cc1OC (stereo not drawn)	3.67%
CCOc1ccc(C(=O)CCC(=O)Nc2ccncc2)cc1	11.8%
Cc1ccccc1NCC(=O)N/N=C\c1ccc([N+](=O)[O-])s1	62.7% (active)
C#CCNC(=O)[C@H](Cc1ccc(C(=O)c2ccccc2)cc1)NC(=O)OC(C)(C)C	5.1%
Cn1c(=O)c(C(=O)Nc2ncccn2)c(O)c2ccccc21	60% (active)
Cc1ccc(NN=C2C(=O)OC(C)(C)OC2=O)c(C)c1	-2.58%
N#C[C@]1(S(=O)(=O)c2ccccc2)C[C@@H]2ON=C(c3cccc(Br)c3)[C@@H]2C1	24.4%
Cc1ccc(C(=O)NC23CC4CC(CC(C4)C2)C3)c(Cl)c1	20.2%
CCOc1ccc(NC(=O)CCC(=O)N/N=C/c2ccc([N+](=O)[O-])s2)cc1	79.1% (active)
FC(F)(F)c1cccc(NC(=S)Nc2cccc(Cl)c2)c1	46.1%
Cn1nc(C(F)(F)F)c2cc(C(=O)N3CCOCC3)sc21	3.93%
O=C(Cc1c(F)cccc1Cl)Nc1ncc([N+](=O)[O-])s1	55.4% (active)
CC(C(=O)NC1CCCC1)N(c1ccc(Oc2ccccc2)cc1)S(C)(=O)=O (stereo not drawn)	29.3%
O=C(Nc1ccc(Br)cc1)c1cc(S(=O)(=O)Nc2ccccn2)ccc1Cl	-0.209%
Cc1ccsc1C1C(C#N)=C(N)OC2=C1C(=O)CC(C)(C)C2 (stereo not drawn)	15.8%

— PubChem BioAssay AID463212 (Sanford-Burnham Center for Chemical Genomics, 2010)
